Laboratory results reported in article PMC4336329 (PLoS ONE, 2015).
The campaign covered roughly 310,000 compounds. About 14,000 (4.5%) showed an effect of 50% or more. Effects have a minus sign here. The full list was thinned out, with strong results kept by preference.

Target: human ether-à-go-go-related gene (hERG) potassium channel (human, UniProt Q12809)
Assay: primary screen, population patch clamp on CHO cells stably expressing hERG; higher = less effect of the substance
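Note: peak tail current of the secondary pulse compared with the same well before compound.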

Sequence of human ether-à-go-go-related gene (hERG) potassium channel (Q12809 whole entry, looked up): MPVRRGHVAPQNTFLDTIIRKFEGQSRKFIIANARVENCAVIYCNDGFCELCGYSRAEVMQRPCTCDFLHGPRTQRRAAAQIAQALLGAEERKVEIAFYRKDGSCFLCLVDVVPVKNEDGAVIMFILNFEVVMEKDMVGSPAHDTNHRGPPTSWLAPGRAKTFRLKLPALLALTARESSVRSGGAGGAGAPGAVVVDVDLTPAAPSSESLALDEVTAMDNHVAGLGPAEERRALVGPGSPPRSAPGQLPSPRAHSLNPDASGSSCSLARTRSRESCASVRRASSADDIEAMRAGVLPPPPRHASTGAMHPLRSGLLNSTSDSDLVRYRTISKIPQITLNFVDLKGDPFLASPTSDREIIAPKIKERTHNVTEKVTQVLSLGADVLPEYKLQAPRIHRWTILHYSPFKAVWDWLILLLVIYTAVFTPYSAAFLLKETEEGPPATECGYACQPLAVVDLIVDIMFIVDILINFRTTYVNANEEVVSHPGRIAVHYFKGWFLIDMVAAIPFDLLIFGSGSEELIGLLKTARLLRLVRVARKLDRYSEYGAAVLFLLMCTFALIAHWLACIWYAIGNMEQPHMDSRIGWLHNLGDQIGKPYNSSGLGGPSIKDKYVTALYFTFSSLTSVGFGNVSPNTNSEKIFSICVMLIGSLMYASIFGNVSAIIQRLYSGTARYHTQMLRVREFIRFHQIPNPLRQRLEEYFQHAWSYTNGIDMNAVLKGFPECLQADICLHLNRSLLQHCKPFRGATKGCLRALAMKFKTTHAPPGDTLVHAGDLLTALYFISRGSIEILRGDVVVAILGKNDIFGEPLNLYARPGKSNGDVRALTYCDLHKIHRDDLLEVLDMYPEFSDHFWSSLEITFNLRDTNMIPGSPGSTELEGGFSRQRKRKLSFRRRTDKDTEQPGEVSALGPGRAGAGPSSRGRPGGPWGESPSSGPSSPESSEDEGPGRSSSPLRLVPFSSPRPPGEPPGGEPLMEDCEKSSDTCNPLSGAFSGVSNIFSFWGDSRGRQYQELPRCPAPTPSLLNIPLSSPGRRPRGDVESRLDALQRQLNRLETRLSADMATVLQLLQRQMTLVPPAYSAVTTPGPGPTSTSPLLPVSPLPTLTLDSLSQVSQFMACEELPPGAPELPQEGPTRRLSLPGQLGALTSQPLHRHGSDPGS

Structure (SMILES) | hERG current change (%, negative = inhibition) at 10uM [%]
COc1ccc(C(=O)CN2C(=O)c3ccccc3C2=O)cc1 | 7.16
O=C(NCc1ccc(Cl)cc1)N1CCN(Cc2ccccc2)CC1 | -29.9
Cc1ccc(NS(=O)(=O)c2ccc(C(=O)N3CC(C)CC(C)C3)cc2)cc1 (stereo not drawn) | -58.7
CN(C)CCN(C(=O)c1cccc(N2C(=O)CCC2=O)c1)c1nc2ccc(Br)cc2s1.Cl | -48.7
O=C(Nc1ccccc1N1CCCC1)c1ccc(N2CCCC2=O)cc1 | -22.1
COc1cc(CNC2CCCC2)cc(Cl)c1OCc1ccccc1Cl.Cl | -30
O=C(CCc1nc2ccccc2n1-c1ccccc1)NCCO | 6.97
C=CCOc1cccc(C2C(C(=O)c3cccs3)=C(O)C(=O)N2Cc2cccnc2)c1 (stereo not drawn) | -1.2
Cc1ccc(C(=O)CN(CCC(=O)O)S(=O)(=O)c2ccc([N+](=O)[O-])cc2)cc1 | -25.7
O=C(NCc1ccccc1)C1=C[C@H](c2coc3ccccc3c2=O)C[C@H](OCc2ccc(CO)cc2)O1 | -38.1
Cc1cccc(OCC(=O)N(Cc2ccc(C)o2)C2CCS(=O)(=O)C2)c1 (stereo not drawn) | -42.6
CC(=O)N1CCN(CC(=O)Nc2c(Cl)cc(Cl)cc2Cl)CC1 | -54.2
CCC(C)c1ccc(NC(=O)CSc2nncn2N)cc1 (stereo not drawn) | -27.5
COCc1ccc(C(=O)N2CCCC(N3CCN(c4ccccc4C)CC3)C2)s1 (stereo not drawn) | -34.7
Cc1ccc(S(=O)(=O)N2CCC(C(=O)OC(C)C(=O)NC3CCCCC3C)CC2)cc1C (stereo not drawn) | -25.4
CCCCNC(=O)NS(=O)(=O)c1cnccc1Sc1ccc(Cl)cc1 | 12.1
CC(C)=CCN1CCN(Cc2cn[nH]c2C2CCCCC2)CC1CCO (stereo not drawn) | 0.0652
O=C(c1cc([N+](=O)[O-])ccc1Cl)N1CCN(c2ccc([N+](=O)[O-])cc2)CC1 | -73.6
COc1cc(NC(=O)Nc2cccc([N+](=O)[O-])c2)cc(OC)c1 | 1.42
O=C(Nc1ccccc1C(=O)Nc1ccccc1C(=O)O)c1ccccc1 | 20.5
CC(=O)C(Sc1nnnn1-c1ccc(O)cc1)c1ccccc1 (stereo not drawn) | -14.3
C=CCNC(=O)c1c(-c2c(F)cccc2Cl)noc1C | -1.62
Cc1ccc(-c2cn(-c3ccc(OC(F)F)cc3)c3[n+]2CCCCC3)cc1.[Br-] | -61.6
CC(C)OC(=O)CSc1nnc(CNc2ccc(Cl)cc2)n1Cc1ccccc1 | -33

Structure (SMILES) | hERG current change (%, negative = inhibition) at 10uM [%]
O=C1NC(=S)N/C1=C/c1cc([N+](=O)[O-])ccc1O | 12.8
CCOCCCNC(=O)C(C)NS(=O)(=O)c1ccc(C)cc1 (stereo not drawn) | 4.29
Cc1cccc(N2C(S)=C(C#N)C(=O)NC23CCCCC3)c1 | -7.13
Cc1ccnc(NC(=O)C2CCN(S(=O)(=O)c3ccc4ccccc4c3)CC2)c1 | 7.94
CCOc1ccc(C(=O)N2CCC(C(=O)c3ccc4c(c3)OCCO4)CC2)cc1 | -75.7
CC(C)Oc1cccc(C(=O)C2CCCN(C3CCOCC3)C2)c1 (stereo not drawn) | -10.5
CCOC(=O)N1CCc2c(sc3nc(SC(C)C)n(N)c(=O)c23)C1 | -20.9
O=C(Nc1cnn(Cc2ccc(F)cc2)c1)c1cnccn1 | -3.09
Cc1cc(C)nc(SCc2ccc(C(=O)N/N=C/c3ccc(C(=O)O)cc3)cc2)n1 | 28.6
CCOc1cccc(CN2CCCC(C(=O)Nc3ccc(-c4ccn[nH]4)cc3)C2)c1O (stereo not drawn) | -29.5
COc1c(Cl)cc(C(=O)NN)cc1Cl | 0.95
CCOC(=O)c1c(NC(=O)c2nn(CC)cc2Br)sc2c1CCCCC2 | 8.6
O=C(NCCN1CCOCC1)c1ccc(Cl)c([N+](=O)[O-])c1 | 16.5
N#Cc1c(SCC(N)=O)nsc1SCc1ccc(Cl)cc1 | -0.34
O=C(CSc1nc2ccccc2c(=O)n1CCCO)NC1CC1 | -13.4
CCCNC(=O)COc1ccc2c(=O)c(Oc3ccccc3F)coc2c1 | -61.6
Cc1ccc2cc(/C=N/NC(=O)c3ccccc3[N+](=O)[O-])c(Cl)nc2c1 | -5.33
Cc1ccc(C(=O)CCC(=O)Nc2ccccc2C)cc1C | 15
C/C(CC1CC(COCCC(C)C)OC1=O)=N\NC(N)=S (stereo not drawn) | 4.37
COc1ccc([C@H]2/C=C\CN(C(=O)CC(C)(C)C)[C@@H](C)C(=O)N2Cc2ccc(F)cc2)cc1 | -17.4
FC(F)(F)c1ccccc1NC(=S)N1CCN(c2ccccn2)CC1 | 5.12
CN(CCc1ccccn1)Cc1ccc(Cl)cc1 | -53.7
O=C(Cn1c(=O)cnc2ccccc21)NNC(=O)c1ccccc1Cl | 4.84
O=C(NS(=O)(=O)Oc1ccc(Cl)cc1)OC[C@@H]1CCCN2CCCC[C@H]12 | 28.2
